The values below come from ChEMBL document CHEMBL3988442, “University of Dundee, Small-Polar-MMV Screening Library” (2021).

This assay concerns Plasmodium falciparum. Description: Plasmodium falciparum sporozoite viability assay. The format is functional, organism-based. Further details: scale not given: in the data most compounds retested in dose-response had high values.

Where “and” joins values, the source holds several entries; their conditions need not be identical. Identical values can stand only once. Out of some 34,000 compounds screened, about 290 (0.85%) showed an effect of 50% or more. The sample as a whole holds a higher share of strong results than the screen did.

Regarding `CC(=O)NC1CCCN(C(=O)NCc2cc[nH]n2)C1` (stereo unspecified), the “Percent Effect” value is given as -1.899%.

In the case of `O=C(NCc1ccc2c(c1)OCO2)[C@H]1C=CCN1c1ncccn1`, the “Percent Effect” value was -8.12%.

For the compound `N#Cc1cccc(N2CC3(CCN(C(=O)c4ccncc4)C3)CC2=O)c1.O=C(O)C(F)(F)F` (stereo unspecified), the “Percent Effect” value worked out at -19.71%.

Take `Cc1ccnc(NC(=O)c2cncc(C3CCNCC3)n2)c1`: the “Percent Effect” value is reported as 28.13%.

With `Cc1ccnc(NC(=O)c2ccc(Cl)o2)c1`, the “Percent Effect” value (10 mM as filed; unlikely as a test dose) was 72.69% and 57.82%.

For the compound `O=C(NCCNc1cc(N2CCCC2)cnn1)Nc1ccccc1F`, the “Percent Effect” value (10 mM as filed; unlikely as a test dose) is 88.21% and 92.16%.

In the case of `Cc1nnc2n1CCN(C(=O)c1cc(C)n(-c3cccnc3)c1C)C2`, the “Percent Effect” value (10 mM as filed; unlikely as a test dose) is -3.499% and -16.38% and -11.58%.

As for `c1cncc(OCc2nc(C3CC3)nn2-c2ccc3c(c2)OCCO3)c1`, the “Percent Effect” value (10 mM as filed; unlikely as a test dose) is 74.85% and 76.98%.

As for `O=C(Nc1cccc(Cl)c1)c1nn(C2CCS(=O)(=O)C2)c2c1CCCC2` (stereo unspecified), the “Percent Effect” value (10 mM as filed; unlikely as a test dose) is 70.24% and 80.75% and 81.2%.

Regarding `Cc1ccc(Nc2nccc(C3CN(C(C)C)C3)n2)nc1`, the “Percent Effect” value was 10.21%.

Turning to `O=C1NCCN1C1CCN(CCOc2cccc3ccccc23)CC1`, the “Percent Effect” value is given as 0.4468%.

For the compound `NC(=O)Cn1cc(NC(=O)N2CCCC(O)C2)cn1` (stereo unspecified), the “Percent Effect” value turned out to be 9.794%.

On to `Cc1cccc(CN2CCCCC2c2n[nH]cc2-c2cc(C)no2)c1.Cl` (stereo unspecified), for which, where the note is “10 mM as filed; unlikely as a test dose”, the “Percent Effect” value was -21.49% and -8.887% and 2.992%.

For `CN(Cc1nnc(-c2cccs2)o1)Cc1nc2c(s1)CCCC2`, the “Percent Effect” value (10 mM as filed; unlikely as a test dose) is 22.52% and 35.26% and 20.64%.

Take `COCCN(C(=O)c1cnccn1)c1nc2c(s1)CCc1c-2cnn1C`: the “Percent Effect” value is -10.14%.

As to `Cc1noc(C2CCN(C(=O)Nc3ccc(N(C)C)nc3)CC2)n1`, the “Percent Effect” value (10 mM as filed; unlikely as a test dose) is 63.01% and 33.92% and 30.08%.

For the compound `COc1c(C2CCCN2CC(=O)Nc2nc(C)cs2)c(C)nn1C` (stereo unspecified), the “Percent Effect” value turned out to be -5.597%.

For `Cc1cc(C)nc(C2CCN(C(=O)c3cnc(N(C)C)nc3)C2)n1` (stereo unspecified), the “Percent Effect” value is -0.8427%.

As for `CC(O)CNCc1ccc(OCc2ccc3c(c2)OCCO3)cc1.Cl` (stereo unspecified), the “Percent Effect” value (10 mM as filed; unlikely as a test dose) is 88.95% and 91.02% and 83.06%.

For the compound `O=C(CCc1ccco1)Nc1cc(C(F)(F)F)c[nH]c1=O`, the “Percent Effect” value is -11.4%.

In the case of `Cc1sc2c(C3CCNCC3)nc(Nc3cccc(F)c3)n2c1C.Cl`, the “Percent Effect” value (10 mM as filed; unlikely as a test dose) was 63.64% and 42.54% and 49.37%.

`CCOc1cc([C@H]2N[C@@H](c3nc(C)cs3)Cc3ccsc32)ccc1OC`: the “Percent Effect” value is 5.89%.

Turning to `CC(=O)NC1CCCN(C(=O)CNc2cc(Cl)cc(Cl)c2)C1` (stereo unspecified), the “Percent Effect” value was found to be -3.441%.

For `CN(C)CCNC(=O)c1sc2ccccc2c1C1CCC(CN)CC1.Cl` (stereo unspecified), the “Percent Effect” value was 13.87%.

As to `COc1ccncc1NC(=O)c1[nH]nc(C(C)C)c1Br`, the “Percent Effect” value (10 mM as filed; unlikely as a test dose) is 41.3% and 28.4%.

Consider `Cc1noc(CN(CCc2ccco2)Cc2cccc(C#N)c2)n1`, for which the “Percent Effect” value (10 mM as filed; unlikely as a test dose) was -11.78% and -9.281%.

Take `CNc1cc(C)nc(N2C[C@@H](C(=O)O)[C@H](C3CC3)C2)n1`: the “Percent Effect” value (10 mM as filed; unlikely as a test dose) is 73.63% and 80.29% and 69.7%.

As for `CSc1nccc(N2CCC(NCc3ccc4c(c3)OCO4)CC2)n1`, the “Percent Effect” value was 4.585%.

Regarding `CN(C)c1nc2c(c(=O)[nH]1)Cc1ccccc1OC2`, the “Percent Effect” value (10 mM as filed; unlikely as a test dose) was 9.66% and 16.82%.

Consider `Cc1cccc(NC2CCN(C(=O)Nc3ccncc3)CC2)n1`, for which the “Percent Effect” value (10 mM as filed; unlikely as a test dose) is -1.906% and 4.517% and 18.88%.

Consider `O=C(c1ccc(-c2cccc3c2CCNC3)o1)N1CCCCC1`, for which the “Percent Effect” value was found to be -26%.

With `c1ccc(Oc2ccc(CNCC3CNc4ccnn4C3)cn2)cc1` (stereo unspecified), the “Percent Effect” value came out at -2.407%.

`CCC1c2ccsc2CCN1C(=O)NCc1ccc(C)nc1` (stereo unspecified): the “Percent Effect” value was 6.154%.

With `CC(=O)Nc1ncc(S(=O)(=O)Nc2cccc(F)c2)s1`, the “Percent Effect” value (10 mM as filed; unlikely as a test dose) was -17.58% and -16.77%.

As to `O=C(CCn1ccnc1)N1CCC(c2nnc(-c3ccccn3)o2)CC1`, the “Percent Effect” value was 18.74%.

`CC(C)c1nc2c(n1C)CCN(Cc1nc(-c3cccs3)no1)C2`: under “10 mM as filed; unlikely as a test dose”, the “Percent Effect” value was 44.7% and 61.16% and 58.76%.

As for `CNC(=O)c1cc(C2CCCNC2)n[nH]1.Cl` (stereo unspecified), the “Percent Effect” value is 11.11%.

With `CCOc1ccc(Cl)cc1CCNC(=O)Cn1nc(C)ccc1=O`, the “Percent Effect” value is -8.218%.

Turning to `COc1cccc(-n2cc(CN(C)C(=O)c3cnc(O)cn3)cn2)c1`, the “Percent Effect” value (10 mM as filed; unlikely as a test dose) was 70.55% and 77.42%.

In the case of `CN1CCC(c2cnc(NCc3nccn3C)cn2)CC1`, the “Percent Effect” value (10 mM as filed; unlikely as a test dose) was 45.14% and 64.85% and 67.7%.

Turning to `COc1cccc(CN2CCCCCC2c2sccc2C)c1O` (stereo unspecified), the “Percent Effect” value (10 mM as filed; unlikely as a test dose) was 49.38% and 41.71%.

With `Cn1ncc2c1CCCC2NCc1cccnc1` (stereo unspecified), the “Percent Effect” value turned out to be 6.267%.

In the case of `Cc1cc(CN2CCCC(c3cc(C(F)(F)F)[nH]n3)C2)no1` (stereo unspecified), the “Percent Effect” value is 9.793%.

Consider `Cc1ccccc1CCNC(=O)CN1CCCC(Cn2cncn2)C1` (stereo unspecified), for which the “Percent Effect” value is on record as 7.953%.

For `COc1ccc2c(c1)C(=O)NC1(CC2)CCN(Cc2ccncc2)C1` (stereo unspecified), the “Percent Effect” value was 11.06%.

`CN1CCN(Cc2cnc3n2CCN(Cc2cccs2)C3)CC1.O=C(O)C(F)(F)F.O=C(O)C(F)(F)F.O=C(O)C(F)(F)F`: the “Percent Effect” value is -13.03%.
